High-throughput results as filed in PubChem BioAssay.
VDR inhibitor – Inhibitors of the vitamin D receptor (VDR): qHTS; VDR-SRC2-3 peptide fluorescence polarization, 2 h; Vitamin D3 receptor (Homo sapiens), P11473; 400,000 tested, 0.93% active; Potency, µM, for the others: max response, negative = inhibition, most hits filed as inhibitors; further: on the % scale 0 is the no-effect control and ±100 the full control effect
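Reagent solutions, kept cold and dark, are dispensed first; compounds are then pinned in at 23 nl, plates briefly spun, and incubated 2 h at ambient temperature. Inhibition of VDR–SRC2-3 peptide binding is read by fluorescence polarization.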
HP1b chromo inh – HTS for Inhibitors of HP1-beta Chromodomain Interactions with Methylated Histone Tails; AlphaScreen HP1-beta / biotin-H3K9me3 peptide binding; Chromobox protein homolog 1 (Homo sapiens), P83916; AID 540317, 2011; Potency, µM (highest dose often 114 µM), inactives show at the top dose activity change, negative = inhibition, most hits filed as inhibitors; 390,000 tested, 0.56% active; further: nearly all actives have a fitted effect of over 70% in size
Target sequence (P83916 whole entry, looked up): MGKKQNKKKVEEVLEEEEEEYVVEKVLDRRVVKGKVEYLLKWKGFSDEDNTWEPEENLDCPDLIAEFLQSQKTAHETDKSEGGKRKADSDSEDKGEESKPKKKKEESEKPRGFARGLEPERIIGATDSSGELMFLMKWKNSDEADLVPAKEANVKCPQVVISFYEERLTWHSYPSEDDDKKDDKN
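AlphaScreen: HP1-beta (50 nM) preformed 30 min with biotin-H3(1-18)K9me3 peptide (50 nM) in PBS pH 7.4, 0.01% Tween-20. Compound added for 30 min at RT, then streptavidin donor/nickel chelate acceptor beads (10 ug/mL) for 30 min.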
JMJD2A Tudor – qHTS Assay for Inhibitors of JMJD2A-Tudor Domain | 390,000 tested, 4.4% active | Lysine-specific demethylase 4A (Homo sapiens), O75164 | Potency, µM (highest dose often 114 µM), inactives show top-dose activity change, negative = inhibition, actives largely listed as inhibitors | AlphaScreen JMJD2A-Tudor / H3K4me3 peptide binding; further: on the % scale 0 is the no-effect control and ±100 the full control effect; nearly all actives have a fitted effect of over 50% in size
BAZ2B block – qHTS Assay for Inhibitors of BAZ2B | Bromodomain adjacent to zinc finger domain protein 2B (Homo sapiens), Q9UIF8 | AlphaScreen BAZ2B-H3K14Ac peptide displacement | Potency, µM (highest dose often 114 µM), for the others: at the highest dose activity change, negative = inhibition, usual class: inhibitors | 360,000 tested, 4.4% active; further: on the % scale 0 is the no-effect control and ±100 the full control effect; nearly all actives have a fitted effect of over 60% in size
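AlphaScreen displacement: compounds (up to 110uM) incubated 30 min at room temperature with a preformed 50 nM BAZ2B/50 nM biotinylated H3K14Ac peptide complex in PBS pH 7.4 with Tween-20. Donor and acceptor beads at 10 ug/mL final added, 20 min light-protected before reading.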
G9a inh – qHTS Assay for Inhibitors of Histone Lysine Methyltransferase G9a; Potency, µM (doses to about 102 µM), for the others: at the highest dose activity, negative = inhibition, hits mostly inhibitors; AID 504332, 2011; G9a H3K9 monomethylation, AlphaScreen, 2 h; 350,000 tested, 8.8% active; Histone-lysine N-methyltransferase EHMT2 (Homo sapiens), Q96KQ7; further: on the % scale 0 is the no-effect control and ±100 the full control effect; nearly all actives have a fitted effect of over 75% in size
Target sequence (Q96KQ7 913-1193 limits assumed): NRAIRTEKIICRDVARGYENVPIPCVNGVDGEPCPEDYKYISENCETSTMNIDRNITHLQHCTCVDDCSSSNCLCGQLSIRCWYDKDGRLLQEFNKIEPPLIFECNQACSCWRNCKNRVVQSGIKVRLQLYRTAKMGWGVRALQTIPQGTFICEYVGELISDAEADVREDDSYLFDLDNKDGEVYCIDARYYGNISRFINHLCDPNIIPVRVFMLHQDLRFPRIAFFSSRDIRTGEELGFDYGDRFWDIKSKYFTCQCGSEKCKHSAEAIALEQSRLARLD
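Enzyme 20 nM + cpd, 15 min RT; add b-H3K9 pep 500 nM / SAM 20 uM; 2 h RT; anti-H3K9me1 Ab 0.5 ug/mL + SA donor / anti-rabbit acceptor beads 20 ug/mL each, 10 min; AlphaScreen read.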
PLK1 PBD block – qHTS for Inhibitors of PLK1-PDB (polo-like kinase 1 - polo-box domain): Primary Screen; Serine/threonine-protein kinase PLK1 (Homo sapiens), P53350; Plk1 PBD binding of FITC phosphopeptide, fluorescence polarization; Potency, µM, without a hit: max response, negative = inhibition, hits mostly inhibitors; 360,000 tested, 2.8% active; further: series mostly up to about 57 µM; on the % scale 0 is the no-effect control and ±100 the full control effect; nearly all actives have a fitted effect of over 65% in size
The depositor's hits bear a star; ? = inconclusive; . = not tested or not shown; [ ] = remark or other dose. Compounds with a hit are over-represented: about 11% of the library has one in this group of screens. The call rests on the fitted dose curve; in most records, active means well fitted curve in the direction sought with a large enough effect; inconclusive means small, poorly fitted or top-dose-only effect, or another doubt; inactive means no such curve, though single readings can be large; an effect the other way counts as inactive or inconclusive. Potency means the concentration at half of the fitted maximal effect.

SMILES	VDR inhibitor	HP1b chromo inh	JMJD2A Tudor	BAZ2B block	G9a inh	PLK1 PBD block
CCOC(=O)c1ccc(NC(=O)c2c(Cl)cc(C)nc2C)cc1	-6.5%	10.9%	-11.1%	-33.1%	50.1µM*	0.0%
NS(=O)(=O)c1ccc(CNC(=O)Cc2cccs2)cc1	-3.6%	17.8%	?	56.2µM*	70.8µM*	-15.9%
O=C(CNC(=O)c1ccc(S(=O)(=O)N2CCCCC2)cc1)N/N=C/c1ccco1	6.4%	18.6%	-13.0%	-20.7%	-18.9%	-18.8%
Cc1cc2c(s1)c1cnn(Cc3ccc(F)cc3Cl)c(=O)c1n2C	.	.	-24.0%	.	.	.
Cc1nn(-c2ccccc2)c(N2CCCC2)c1/C=N/Nc1ccc(S(=O)(=O)Nc2ccccc2)cc1[N+](=O)[O-]	1.8%	?	5.01µM*	?	?	-8.2%
CCN1CCN(c2ccc(S(=O)(=O)N3CCOCC3)cc2NC(=O)c2ccc(F)cc2Cl)CC1	17.9%	43.6%	9.6%	5.7%	39.8µM*	4.7%
O=C(NCCSC1CCCCC1)c1ccccc1	-11.8%	21.6%	-9.0%	-1.4%	70.8µM*	-7.6%
CC(=O)Nc1ccc(SCCN2CCN(CC(C)C)CCC2=O)cc1	50.1µM*	37.9%	-10.3%	.	.	.
O=C(Nc1ccc(N2CCCC2)c(Cl)c1)c1ccccc1[N+](=O)[O-]	-25.7%	-6.8%	?	?	?	26.7µM*
N#CC1=C(S)N(c2ccccc2)C(c2ccc(-c3cccc(Cl)c3)o2)NC1=O (stereo unspecified)	?	-15.5%	?	?	?	23.8µM*
CN(Cc1cccc(F)c1)CC(O)COCc1ccccc1Cl (stereo unspecified)	6.3%	?	22.4µM*	.	56.2µM*	6.7%
Cc1cc2ncc(S(=O)(=O)c3ccccc3)c(N)n2n1	-1.5%	20.8%	-14.6%	-2.7%	-2.0%	-1.3%
C[n+]1cn(/N=C/c2ccccc2)c2ccccc21	-5.9%	17.4%	?	9.6%	1.58µM*	-21.8%
Cc1ccc(C(=O)c2c3ccccc3[n+]([O-])n2CCC(N)=O)cc1	8.4%	23.5%	-11.3%	1.7%	25.9%	-9.6%
CC(C)n1ncc2c(C(=O)Nc3ccccc3SCC(N)=O)cc(C3CC3)nc21	.	.	.	.	.	-11.3%
COc1ccc(N2CCN(C(=O)COC(=O)CCOc3ccccc3C)CC2)cc1	1.0%	-21.2%	?	?	31.6µM*	-1.7%
CCOC(=O)c1cccc(NC(=O)CCc2nnc3ccc(N4CCN(C)CC4)nn23)c1	-12.5%	19.8%	-32.1%	-1.5%	8.7%	23.8µM*
CNS(=O)(=O)c1cc(C(=O)O)ccc1OC	?	11.6%	12.6µM*	-17.5%	7.9%	26.7µM*
O=C(C1=C(O)C(=O)N(c2ncccn2)C1c1ccc(Cl)cc1)c1ccco1 (stereo unspecified)	-7.7%	18.5%	-21.9%	70.8µM*	.	-7.8%
CSC(=S)NN=C(C)c1cccc(C)n1	?	-25.4%	5.01µM*	.	.	-4.2%
Cc1cccc(C)c1NC(=O)C1(C)CCC(=O)N1c1cc(C(C)(C)C)nn1C (stereo unspecified)	.	.	.	.	.	-1.9%
COC(=O)c1cc(NC(=O)c2cccs2)ccc1N1CCOCC1	?	-1.9%	50.1µM*	-2.6%	?	26.7µM*
COc1ccc(OC)c(/C=N/NC(=O)CN2CCSCC2)c1	-7.7%	?	5.62µM*	56.2µM*	?	-5.4%
COc1cccc(OCC(O)CN2CCN(c3ccc(F)cc3)CC2)c1 (stereo unspecified)	6.9%	21.6%	-19.6%	?	-8.6%[2.33 µM]	3.7%
c1ccc(-c2cccs2)nc1	-6.9%	0.0%	-5.3%	7.3%	31.4%	-8.4%
SMILES	VDR inhibitor	HP1b chromo inh	JMJD2A Tudor	BAZ2B block	G9a inh	PLK1 PBD block
C=CCSc1nc(=O)n2ccc(C)cc2n1	15.6%	12.6%	-12.0%	-23.0%	-34.4%	-19.9%
CC1CN(CCOCCSc2ccc(Cl)cc2)CC(C)O1 (stereo unspecified)	-12.9%	?	8.91µM*	50.1µM*	?	-1.7%
Cc1cc(C)n2c(SC/C(O)=C(\C#N)c3nc4ccccc4[nH]3)nnc2n1	9.8%	28.3%	?	?	4.5%	?
CCOc1ccc(NC(=O)c2cc(SC)ccc2Cl)cc1	-11.3%	22.0%	-4.2%	8.0%	10.8%[59 µM]	-17.3%
Clc1ccc(CN2CCC(c3ccccc3)CC2)cc1	-5.6%	26.9%	-2.8%	-0.1%	12.5%	-6.0%
Cc1c(C)n(C(=O)CN2CCN(c3ccccc3)CC2)c2ccccc12	-14.0%	-19.5%	?	?	50.1µM*	-5.4%
CCCCNc1sc(S(=O)(=O)CC)nc1S(=O)(=O)c1ccc(C)cc1	6.4%	20.8%	-10.1%	0.3%	3.2%[59 µM]	.
COc1cc(S(=O)(=O)Nc2ccc(C(=O)NCC(=O)O)cc2)ccc1NC(C)=O	-9.0%	29.1%	2.8%	-13.2%	50.1µM*	-0.5%
CCOC(=O)c1cc(CC)sc1NC(=O)c1cc([N+](=O)[O-])ccc1N1CCOCC1	3.3%	-32.9%	-23.7%[57.1 µM]	-10.6%	11.2µM*	?
c1ccc(-n2cnnc2SCc2cn3ccccc3n2)cc1	5.4%	32.0%	-6.4%	2.9%	50.1µM*	-5.3%
Cc1ccc(N2C(=O)CC(Sc3ccccc3C(=O)O)C2=O)cc1 (stereo unspecified)	-18.8%	39.5%	?	-6.6%	?	-2.5%
COc1cc(-c2cc3nc(NCc4cccc(Cl)c4)ccn3n2)cc(OC)c1OC	.	.	.	.	.	-5.1%
COc1ccc(Nc2nnc(SCC(=O)c3cc4ccccc4o3)s2)cc1	?	7.7%	-22.9%	?	-134.0%[59 µM]	-10.8%
CCSc1nnc2c(n1)OC(c1ccc(C)cc1)N(C(C)=O)c1ccccc1-2 (stereo unspecified)	5.4%	-5.3%	-35.3%	-19.6%	?	.
C=CCNC(=O)CSc1ccc(Cl)cc1	0.6%	46.8%	-17.0%	-0.5%	7.2%[12.7 µM]	-8.0%
